The full data set covers some 8,800 targets. This sample favours those with a hit. About 0.5% of all pairs of compound and target were hits. Unmarked numbers belong to inactive results.
Tests used:
Test in all cases: log2 fold change, soluble protein after heating vs DMSO (PISA); higher = thermal stabilisation; K562 lysate, 10 uM; active = over 0.2 and 3.5 SD of the protein, either way, in both replicates (recomputed)
nilotinib = compound: Cc1cn(-c2cc(NC(=O)c3ccc(C)c(Nc4nccc(-c5cccnc5)n4)c3)cc(C(F)(F)F)c2)cn1 [nilotinib]
In short: (§1)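 Quantification was by TMTpro 16plex LC-MS/MS with equalised channel sums, applied to the supernatant after 21,000xg for 90 min. Samples were crude K562 extract at 1 mg/mL protein in PBS pH 7.4 with 1 mM MgCl2, treated with 10 μM compound for 30 min, heated for 3 min across 48°C-58°C, pooled and brought to 0.5% NP-40 at 4°C. Values are log-two fold changes in thermal stability relative to solvent controls, from duplicates.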

[1] = compound: Cc1nc(Nc2n[nH]c3c2CN(C(=O)N[C@H](CN(C)C)c2ccccc2)C3(C)C)c2sccc2n1
In short: as §1

dasatinib = compound: Cc1nc(Nc2ncc(C(=O)Nc3c(C)cccc3Cl)s2)cc(N2CCN(CCO)CC2)n1 [dasatinib]
In short: as §1

[2] = compound: Cc1ncc(-c2ccnc(Nc3ccc(S(C)(=O)=O)cc3)n2)n1C(C)C
In short: as §1

[3] = compound: Cn1cc(-c2ccc3c(c2)CCN3C(=O)Cc2cccc(C(F)(F)F)c2)c2c(N)ncnc21
In short: as §1

quisinostat = compound: Cn1cc(CNCC2CCN(c3ncc(C(=O)NO)cn3)CC2)c2ccccc21 [quisinostat]
In short: as §1

tipifarnib = compound: Cn1cncc1[C@@](N)(c1ccc(Cl)cc1)c1ccc2c(c1)c(-c1cccc(Cl)c1)cc(=O)n2C [tipifarnib]
In short: as §1

[4] = compound: NC(=O)Nc1cc(-c2cccc(F)c2)sc1C(=O)N[C@H]1CCCNC1
In short: as §1

[5] = compound: NC(=O)c1cnc(N[C@@H]2CCCC[C@@H]2N)nc1Nc1cccc(-n2nccn2)c1
In short: as §1

[6] = compound: NC1(c2ccc(-c3nc4ccn5c(=O)[nH]nc5c4cc3-c3ccccc3)cc2)CCC1
In short: as §1

Sequence of UniProt P00374 (P00374 whole entry, looked up): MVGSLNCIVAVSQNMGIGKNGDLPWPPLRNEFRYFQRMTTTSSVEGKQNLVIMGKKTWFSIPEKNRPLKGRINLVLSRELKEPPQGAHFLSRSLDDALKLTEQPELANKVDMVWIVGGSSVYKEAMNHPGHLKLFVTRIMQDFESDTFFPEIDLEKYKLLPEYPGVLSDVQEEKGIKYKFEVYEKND
Sequence of UniProt Q6P3S1 (Q6P3S1 whole entry, looked up): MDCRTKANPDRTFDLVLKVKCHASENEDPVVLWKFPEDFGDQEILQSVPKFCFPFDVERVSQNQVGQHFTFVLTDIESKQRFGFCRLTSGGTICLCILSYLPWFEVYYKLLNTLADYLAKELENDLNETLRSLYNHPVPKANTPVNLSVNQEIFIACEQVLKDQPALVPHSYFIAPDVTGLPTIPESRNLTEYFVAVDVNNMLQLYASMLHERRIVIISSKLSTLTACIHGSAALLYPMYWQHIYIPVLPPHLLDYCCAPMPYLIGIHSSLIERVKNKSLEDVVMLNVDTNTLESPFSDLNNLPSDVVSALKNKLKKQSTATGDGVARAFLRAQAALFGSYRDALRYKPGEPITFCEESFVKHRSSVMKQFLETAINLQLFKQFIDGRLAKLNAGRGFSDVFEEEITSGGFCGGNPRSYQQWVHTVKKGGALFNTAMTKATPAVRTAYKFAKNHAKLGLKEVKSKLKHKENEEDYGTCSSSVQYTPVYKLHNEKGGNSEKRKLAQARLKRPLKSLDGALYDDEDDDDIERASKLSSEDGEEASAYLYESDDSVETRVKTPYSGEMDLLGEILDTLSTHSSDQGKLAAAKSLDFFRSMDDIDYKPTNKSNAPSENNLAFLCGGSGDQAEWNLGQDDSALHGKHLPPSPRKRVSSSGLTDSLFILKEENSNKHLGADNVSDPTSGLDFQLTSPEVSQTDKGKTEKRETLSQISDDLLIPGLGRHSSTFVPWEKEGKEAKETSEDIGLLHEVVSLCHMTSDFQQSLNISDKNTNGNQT
Sequence of UniProt P17812 (P17812 whole entry, looked up): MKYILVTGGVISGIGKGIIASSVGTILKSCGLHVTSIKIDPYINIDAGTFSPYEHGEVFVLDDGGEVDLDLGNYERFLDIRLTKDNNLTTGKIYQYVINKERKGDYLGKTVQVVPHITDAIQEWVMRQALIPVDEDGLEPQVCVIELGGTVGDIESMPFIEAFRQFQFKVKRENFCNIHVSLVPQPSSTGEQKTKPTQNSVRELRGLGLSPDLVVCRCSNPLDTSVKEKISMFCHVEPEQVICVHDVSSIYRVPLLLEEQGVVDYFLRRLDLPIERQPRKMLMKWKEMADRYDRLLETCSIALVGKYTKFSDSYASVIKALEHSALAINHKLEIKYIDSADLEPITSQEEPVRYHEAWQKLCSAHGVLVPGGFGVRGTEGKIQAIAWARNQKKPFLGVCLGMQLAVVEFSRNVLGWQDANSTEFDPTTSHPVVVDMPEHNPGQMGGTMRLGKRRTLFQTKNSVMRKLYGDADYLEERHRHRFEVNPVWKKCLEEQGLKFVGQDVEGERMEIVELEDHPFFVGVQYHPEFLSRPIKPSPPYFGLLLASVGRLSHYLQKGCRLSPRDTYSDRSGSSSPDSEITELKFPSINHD
Sequence of UniProt Q14008 (Q14008 whole entry, looked up): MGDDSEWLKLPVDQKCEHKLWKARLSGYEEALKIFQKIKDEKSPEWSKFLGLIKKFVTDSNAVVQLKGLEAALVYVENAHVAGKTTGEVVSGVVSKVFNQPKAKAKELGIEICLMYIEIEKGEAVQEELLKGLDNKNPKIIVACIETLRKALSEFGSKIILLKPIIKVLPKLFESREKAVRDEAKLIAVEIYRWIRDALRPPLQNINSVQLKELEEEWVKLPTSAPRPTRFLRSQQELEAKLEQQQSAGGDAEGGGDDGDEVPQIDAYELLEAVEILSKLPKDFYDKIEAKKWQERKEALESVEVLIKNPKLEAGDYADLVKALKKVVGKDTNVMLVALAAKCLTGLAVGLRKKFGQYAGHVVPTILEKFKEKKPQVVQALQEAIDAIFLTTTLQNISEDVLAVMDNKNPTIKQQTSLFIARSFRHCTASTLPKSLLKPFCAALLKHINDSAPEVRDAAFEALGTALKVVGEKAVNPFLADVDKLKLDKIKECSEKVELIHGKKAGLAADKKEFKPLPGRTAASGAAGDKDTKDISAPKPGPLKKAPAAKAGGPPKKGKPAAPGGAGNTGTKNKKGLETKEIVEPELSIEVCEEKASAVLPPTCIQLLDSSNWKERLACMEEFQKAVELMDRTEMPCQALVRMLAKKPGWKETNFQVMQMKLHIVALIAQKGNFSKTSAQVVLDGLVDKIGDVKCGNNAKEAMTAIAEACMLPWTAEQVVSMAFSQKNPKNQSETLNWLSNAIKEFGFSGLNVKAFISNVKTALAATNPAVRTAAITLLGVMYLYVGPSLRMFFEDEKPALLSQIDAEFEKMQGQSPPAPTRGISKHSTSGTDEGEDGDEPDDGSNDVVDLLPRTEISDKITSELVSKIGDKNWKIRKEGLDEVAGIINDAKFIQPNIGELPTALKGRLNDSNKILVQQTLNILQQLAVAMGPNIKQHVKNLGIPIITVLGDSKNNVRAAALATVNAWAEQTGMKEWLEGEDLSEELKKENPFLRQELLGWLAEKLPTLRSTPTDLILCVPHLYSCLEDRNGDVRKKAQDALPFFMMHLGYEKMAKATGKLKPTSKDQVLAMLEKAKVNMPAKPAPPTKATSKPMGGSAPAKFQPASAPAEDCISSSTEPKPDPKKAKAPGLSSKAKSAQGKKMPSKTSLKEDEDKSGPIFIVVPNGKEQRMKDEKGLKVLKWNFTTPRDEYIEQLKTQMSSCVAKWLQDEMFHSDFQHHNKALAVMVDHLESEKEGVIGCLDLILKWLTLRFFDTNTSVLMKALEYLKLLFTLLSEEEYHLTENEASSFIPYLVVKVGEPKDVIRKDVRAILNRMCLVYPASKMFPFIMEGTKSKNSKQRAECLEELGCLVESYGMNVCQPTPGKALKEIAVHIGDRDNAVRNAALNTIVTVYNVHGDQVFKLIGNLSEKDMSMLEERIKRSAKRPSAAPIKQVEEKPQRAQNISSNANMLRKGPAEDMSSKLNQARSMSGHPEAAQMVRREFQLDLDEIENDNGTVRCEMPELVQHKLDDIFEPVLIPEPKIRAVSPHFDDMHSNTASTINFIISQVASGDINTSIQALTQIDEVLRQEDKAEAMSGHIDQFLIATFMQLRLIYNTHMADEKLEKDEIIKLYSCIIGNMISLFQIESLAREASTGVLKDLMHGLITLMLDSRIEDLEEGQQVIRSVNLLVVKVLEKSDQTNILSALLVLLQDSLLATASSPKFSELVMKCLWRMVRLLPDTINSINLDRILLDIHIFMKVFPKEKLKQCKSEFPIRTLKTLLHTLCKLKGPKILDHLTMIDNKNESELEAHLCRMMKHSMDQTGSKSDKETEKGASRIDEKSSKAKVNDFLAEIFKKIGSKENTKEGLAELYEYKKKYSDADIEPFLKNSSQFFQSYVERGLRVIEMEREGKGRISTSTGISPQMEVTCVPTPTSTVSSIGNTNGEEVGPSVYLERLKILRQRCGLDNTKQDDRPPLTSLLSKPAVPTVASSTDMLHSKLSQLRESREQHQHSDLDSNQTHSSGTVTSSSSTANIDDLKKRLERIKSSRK
Sequence of UniProt Q96KP4 (Q96KP4 whole entry, looked up): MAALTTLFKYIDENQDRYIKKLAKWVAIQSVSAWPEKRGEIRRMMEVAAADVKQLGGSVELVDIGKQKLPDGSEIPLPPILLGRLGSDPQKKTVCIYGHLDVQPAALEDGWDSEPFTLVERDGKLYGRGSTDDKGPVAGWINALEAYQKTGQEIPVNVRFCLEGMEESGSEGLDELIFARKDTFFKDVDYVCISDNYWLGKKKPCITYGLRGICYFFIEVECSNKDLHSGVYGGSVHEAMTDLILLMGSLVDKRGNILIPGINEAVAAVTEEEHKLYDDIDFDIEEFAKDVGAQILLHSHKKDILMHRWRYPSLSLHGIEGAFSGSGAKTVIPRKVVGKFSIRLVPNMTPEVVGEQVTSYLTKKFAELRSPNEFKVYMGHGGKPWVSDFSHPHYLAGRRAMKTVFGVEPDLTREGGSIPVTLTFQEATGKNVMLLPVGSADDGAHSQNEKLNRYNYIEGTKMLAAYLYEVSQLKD
Sequence of UniProt Q9Y315 (Q9Y315 whole entry, looked up): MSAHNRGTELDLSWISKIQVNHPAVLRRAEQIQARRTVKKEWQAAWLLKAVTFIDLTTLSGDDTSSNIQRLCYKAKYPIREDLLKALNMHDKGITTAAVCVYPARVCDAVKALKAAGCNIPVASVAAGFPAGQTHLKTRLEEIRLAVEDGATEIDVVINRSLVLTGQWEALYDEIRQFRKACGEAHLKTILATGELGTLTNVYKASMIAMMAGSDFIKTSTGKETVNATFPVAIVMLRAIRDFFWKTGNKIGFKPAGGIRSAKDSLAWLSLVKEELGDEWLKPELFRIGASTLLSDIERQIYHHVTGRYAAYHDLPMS
Sequence of UniProt Q9NRF8 (Q9NRF8 whole entry, looked up): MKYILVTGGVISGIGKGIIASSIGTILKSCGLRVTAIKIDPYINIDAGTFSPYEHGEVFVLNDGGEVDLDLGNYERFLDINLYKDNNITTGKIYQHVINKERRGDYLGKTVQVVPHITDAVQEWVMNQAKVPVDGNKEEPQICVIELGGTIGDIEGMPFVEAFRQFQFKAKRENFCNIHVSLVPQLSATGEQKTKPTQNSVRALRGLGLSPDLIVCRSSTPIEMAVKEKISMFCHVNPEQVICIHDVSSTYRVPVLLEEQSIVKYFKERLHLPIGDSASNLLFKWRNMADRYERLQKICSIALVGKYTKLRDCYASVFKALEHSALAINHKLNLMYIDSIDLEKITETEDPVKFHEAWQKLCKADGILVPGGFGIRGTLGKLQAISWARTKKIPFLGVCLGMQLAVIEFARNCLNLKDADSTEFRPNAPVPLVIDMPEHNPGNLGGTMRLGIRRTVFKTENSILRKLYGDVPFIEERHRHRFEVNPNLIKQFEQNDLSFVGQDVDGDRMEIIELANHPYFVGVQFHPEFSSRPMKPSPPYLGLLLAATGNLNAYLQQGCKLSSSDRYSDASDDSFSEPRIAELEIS

Target	log2 fold change (nilotinib)	log2 fold change [1]	log2 fold change (dasatinib)	log2 fold change [2]	log2 fold change [3]	log2 fold change (quisinostat)	log2 fold change (tipifarnib)	log2 fold change [4]	log2 fold change [5]	log2 fold change [6]
DERA (UniProt Q9Y315)	0.037	-0.027	0.057	0.006	-0.017	-0.008	0.08	-0.017	-0.021	0
CTPS2 (UniProt Q9NRF8)	-0.005	0.006	-0.035	-0.002	0.01	0.029	0.003	0.001	-0.003	0.012
DHRS3 (UniProt O75911)	0.007	0.005	0.23 (active)	-0.028	0.024	-0.031	0.06	0.019	-0.078	-0.044
CKAP5 (UniProt Q14008)	0	0.002	-0.024	-0.005	0.026	-0.03	-0.028	0.021	0.01	0.006
DDA1 (UniProt Q9BW61)	0.003	0.008	-0.011	-0.056	0.006	-0.006	-0.008	-0.023	-0.027	0.023
CNDP2 (UniProt Q96KP4)	0.039	-0.023	0.017	0.051	-0.05	-0.074	-0.008	0.004	0.013	-0.003
DLD (UniProt P09622)	0.02	0.001	0.003	0.011	-0.022	-0.014	0.003	-0.015	-0.009	0.005
CTPS1 (UniProt P17812)	0.009	-0.005	-0.058	0.011	0.026	-0.019	-0.015	0.028	0.002	-0.004
DOCK10 (UniProt Q96BY6)	-0.046	-0.008	-0.086	-0.081	0.025	-0.636 (active)	-0.129	-0.011	0.029	-0.086
DIAPH1 (UniProt O60610)	-0.003	-0.009	-0.019	-0.009	0.006	-0.006	-0.006	-0.006	0.002	0.008
CUX1 isoform 3 (UniProt P39880)	-0.029	0.026	-0.04	0.012	0.006	-0.02	-0.057	0.006	0.03	-0.015
DHFR (UniProt P00374)	0.023	-0.041	-0.091	0.019	0.073	-0.009	-0.012	0.039	-0.129	-0.04
COX20 isoform 2 (UniProt Q5RI15)	0.051	-0.023	0.07	-0.024	0.013	-0.017	0.117	-0.026	-0.058	-0.03
DENND1B (UniProt Q6P3S1)	0.042	-0.073	0.073	-0.05	-0.09	-0.16	0.017	0.211	0.2	0.209
DARS (UniProt P14868)	0.01	-0.004	-0.032	-0.015	0.063	-0.007	0.01	0.044	-0.008	0.002

From the supplement of paper PMC10849652
